Data published in PMC11062922 (Nature Chemical Biology, 2023).
Like-named read-outs stand apart in the source and are kept apart here.

Key:
MARK3 = conditions: read-out: apparent Kd, n = 1
MARK4 = conditions: read-out: apparent Kd, n = 1
[1] = compound concentrations:100 nM and 1000 nM (sheet 'Lestaurtinib' of Supplementary Table 1),run:Lestaurtinib_02422_R1,Plate:MR006
[2] = compound concentrations:100 nM and 1000 nM (sheet 'Lestaurtinib' of Supplementary Table 1),run:Lestaurtinib_02437_R1,Plate:MR007
[3] = compound concentrations:100 nM and 1000 nM (sheet 'Lestaurtinib' of Supplementary Table 1),run:Lestaurtinib_02443_R2,Plate:MR009
[4] = compound concentrations:100 nM and 1000 nM (sheet 'Lestaurtinib' of Supplementary Table 1),run:Lestaurtinib_02473_R3,Plate:MR010
[5] = compound concentrations:100 nM and 1000 nM (sheet 'Lestaurtinib' of Supplementary Table 1),run:Lestaurtinib_02482_R2,Plate:MR011
[6] = compound concentrations:100 nM and 1000 nM (sheet 'Lestaurtinib' of Supplementary Table 1),run:Lestaurtinib_02482_R3,Plate:MR011
[7] = compound concentrations:100 nM and 1000 nM (sheet 'Lestaurtinib' of Supplementary Table 1),run:Lestaurtinib_02487_R1,Plate:MR012
[8] = compound concentrations:100 nM and 1000 nM (sheet 'Lestaurtinib' of Supplementary Table 1),run:Lestaurtinib_02487_R2,Plate:MR012
[9] = compound concentrations:100 nM and 1000 nM (sheet 'Lestaurtinib' of Supplementary Table 1),run:Lestaurtinib_02496_R2,Plate:MR013
[10] = compound concentrations:100 nM and 1000 nM (sheet 'Lestaurtinib' of Supplementary Table 1),run:Lestaurtinib_02496_R3,Plate:MR013
[11] = compound concentrations:100 nM and 1000 nM (sheet 'Lestaurtinib' of Supplementary Table 1),run:Lestaurtinib_02566_R1,Plate:MR014

With Lestaurtinib the potency estimated from few doses (MARK3; compound concentrations:100 nM and 1000 nM (sheet 'Lestaurtinib' of Supplementary Table 1),run:Lestaurtinib_02407_R1,Plate:MR005) was 0.16 µM, the potency estimated from few doses (MARK3; compound concentrations:100 nM and 1000 nM (sheet 'Lestaurtinib' of Supplementary Table 1),run:Lestaurtinib_02407_R2,Plate:MR005) was 0.151 µM and the potency estimated from few doses (MARK3; [1]) was 0.169 µM. It also gave a potency estimated from few doses (MARK3; compound concentrations:100 nM and 1000 nM (sheet 'Lestaurtinib' of Supplementary Table 1),run:Lestaurtinib_02422_R2,Plate:MR006) of 0.0523 µM, a potency estimated from few doses (MARK3; [2]) of 0.151 µM and a potency estimated from few doses (MARK3; compound concentrations:100 nM and 1000 nM (sheet 'Lestaurtinib' of Supplementary Table 1),run:Lestaurtinib_02437_R2,Plate:MR007) of 0.133 µM. For the same substance, the potency estimated from few doses (MARK3; compound concentrations:100 nM and 1000 nM (sheet 'Lestaurtinib' of Supplementary Table 1),run:Lestaurtinib_02437_R3,Plate:MR007) was 0.0232 µM, the potency estimated from few doses (MARK3; compound concentrations:100 nM and 1000 nM (sheet 'Lestaurtinib' of Supplementary Table 1),run:Lestaurtinib_02438_R1,Plate:MR008) was 0.196 µM and the potency estimated from few doses (MARK3; compound concentrations:100 nM and 1000 nM (sheet 'Lestaurtinib' of Supplementary Table 1),run:Lestaurtinib_02438_R2,Plate:MR008) was 0.16 µM. The potency estimated from few doses (MARK3; compound concentrations:100 nM and 1000 nM (sheet 'Lestaurtinib' of Supplementary Table 1),run:Lestaurtinib_02443_R1,Plate:MR009) was 0.202 µM, the potency estimated from few doses (MARK3; [3]) was 0.181 µM and the potency estimated from few doses (MARK3; compound concentrations:100 nM and 1000 nM (sheet 'Lestaurtinib' of Supplementary Table 1),run:Lestaurtinib_02443_R3,Plate:MR009) was 0.217 µM. The potency estimated from few doses (MARK3; [4]) was 0.0985 µM, the potency estimated from few doses (MARK3; [5]) was 0.158 µM and the potency estimated from few doses (MARK3; [6]) was 0.14 µM. It also gave a potency estimated from few doses (MARK3; [7]) of 0.153 µM, a potency estimated from few doses (MARK3; [8]) of 0.2 µM and a potency estimated from few doses (MARK3; compound concentrations:100 nM and 1000 nM (sheet 'Lestaurtinib' of Supplementary Table 1),run:Lestaurtinib_02487_R3,Plate:MR012) of 0.172 µM. For the same substance, the potency estimated from few doses (MARK3; [9]) was 0.153 µM, the potency estimated from few doses (MARK3; [10]) was 0.146 µM and the potency estimated from few doses (MARK3; [11]) was 0.14 µM. For the same substance, the potency estimated from few doses (MARK3; compound concentrations:100 nM and 1000 nM (sheet 'Lestaurtinib' of Supplementary Table 1),run:Lestaurtinib_02572_R1,Plate:MR015) was 0.14 µM, the potency estimated from few doses (MARK3; compound concentrations:100 nM and 1000 nM (sheet 'Lestaurtinib' of Supplementary Table 1),run:Lestaurtinib_02572_R2,Plate:MR015) was 0.162 µM and the potency estimated from few doses (MARK3; compound concentrations:100 nM and 1000 nM (sheet 'Lestaurtinib' of Supplementary Table 1),run:Lestaurtinib_02577_R1,Plate:MR016) was 0.158 µM. It also gave a potency estimated from few doses (MARK3; compound concentrations:100 nM and 1000 nM (sheet 'Lestaurtinib' of Supplementary Table 1),run:Lestaurtinib_02577_R2,Plate:MR016) of 0.224 µM, a potency estimated from few doses (MARK3; compound concentrations:100 nM and 1000 nM (sheet 'Lestaurtinib' of Supplementary Table 1),run:Lestaurtinib_02577_R3,Plate:MR016) of 0.259 µM and a potency estimated from few doses (MARK3; compound concentrations:100 nM and 1000 nM (sheet 'Lestaurtinib' of Supplementary Table 1),run:Lestaurtinib_02584_R3,Plate:MR017) of 0.211 µM. It also gave a potency estimated from few doses (MARK3; compound concentrations:100 nM and 1000 nM (sheet 'Lestaurtinib' of Supplementary Table 1),run:Lestaurtinib_02601_R2,Plate:MR018) of 0.184 µM, a potency estimated from few doses (MARK3; compound concentrations:100 nM and 1000 nM (sheet 'Lestaurtinib' of Supplementary Table 1),run:Lestaurtinib_02606_R2,Plate:MR019) of 0.131 µM and a potency estimated from few doses (MARK3; compound concentrations:100 nM and 1000 nM (sheet 'Lestaurtinib' of Supplementary Table 1),run:Lestaurtinib_02606_R3,Plate:MR019) of 0.162 µM. It also gave a potency estimated from few doses (MARK3; compound concentrations:100 nM and 1000 nM (sheet 'Lestaurtinib' of Supplementary Table 1),run:Lestaurtinib_02624_R1,Plate:MR020) of 0.146 µM, a potency estimated from few doses (MARK3; compound concentrations:100 nM and 1000 nM (sheet 'Lestaurtinib' of Supplementary Table 1),run:Lestaurtinib_02624_R2,Plate:MR020) of 0.143 µM and a potency estimated from few doses (MARK3; compound concentrations:100 nM and 1000 nM (sheet 'Lestaurtinib' of Supplementary Table 1),run:Lestaurtinib_02724_R1,Plate:MR021) of 0.157 µM. For the same substance, the potency estimated from few doses (MARK3; compound concentrations:100 nM and 1000 nM (sheet 'Lestaurtinib' of Supplementary Table 1),run:Lestaurtinib_02724_R2,Plate:MR021) was 0.18 µM, the potency estimated from few doses (MARK3; compound concentrations:100 nM and 1000 nM (sheet 'Lestaurtinib' of Supplementary Table 1),run:Lestaurtinib_02724_R3,Plate:MR021) was 0.163 µM and the potency estimated from few doses (MARK3; compound concentrations:100 nM and 1000 nM (sheet 'Lestaurtinib' of Supplementary Table 1),run:Lestaurtinib_02752_R3,Plate:MR025) was 0.189 µM. For the same substance, the potency estimated from few doses (MARK3; compound concentrations:100 nM and 1000 nM (sheet 'Lestaurtinib' of Supplementary Table 1),run:Lestaurtinib_02765_R3,Plate:MR026) was 0.143 µM, the potency estimated from few doses (MARK3; compound concentrations:100 nM and 1000 nM (sheet 'Lestaurtinib' of Supplementary Table 1),run:Lestaurtinib_02766_R3,Plate:MR027) was 0.137 µM and the potency estimated from few doses (MARK3; compound concentrations:100 nM and 1000 nM (sheet 'Lestaurtinib' of Supplementary Table 1),run:Lestaurtinib_02768_R3,Plate:MR028) was 0.136 µM. For the same substance, the potency estimated from few doses (MARK3; compound concentrations:100 nM and 1000 nM (sheet 'Lestaurtinib' of Supplementary Table 1),run:Lestaurtinib_02795_R1,Plate:MR022) was 0.154 µM, the potency estimated from few doses (MARK3; compound concentrations:100 nM and 1000 nM (sheet 'Lestaurtinib' of Supplementary Table 1),run:Lestaurtinib_02795_R2,Plate:MR022) was 0.141 µM and the potency estimated from few doses (MARK3; compound concentrations:100 nM and 1000 nM (sheet 'Lestaurtinib' of Supplementary Table 1),run:Lestaurtinib_02795_R3,Plate:MR022) was 0.268 µM. It also gave a potency estimated from few doses (MARK3; compound concentrations:100 nM and 1000 nM (sheet 'Lestaurtinib' of Supplementary Table 1),run:Lestaurtinib_02896_R1,Plate:MR030) of 0.142 µM, a potency estimated from few doses (MARK3; compound concentrations:100 nM and 1000 nM (sheet 'Lestaurtinib' of Supplementary Table 1),run:Lestaurtinib_02896_R3,Plate:MR030) of 0.159 µM and a potency estimated from few doses (MARK3; compound concentrations:100 nM and 1000 nM (sheet 'Lestaurtinib' of Supplementary Table 1),run:Lestaurtinib_03172_R1,Plate:MR031) of 0.161 µM. The potency estimated from few doses (MARK3; compound concentrations:100 nM and 1000 nM (sheet 'Lestaurtinib' of Supplementary Table 1),run:Lestaurtinib_03172_R2,Plate:MR031) was 0.207 µM, the potency estimated from few doses (MARK3; compound concentrations:100 nM and 1000 nM (sheet 'Lestaurtinib' of Supplementary Table 1),run:Lestaurtinib_03172_R3,Plate:MR031) was 0.146 µM and the potency estimated from few doses (MARK3; compound concentrations:100 nM and 1000 nM (sheet 'Lestaurtinib' of Supplementary Table 1),run:Lestaurtinib_03260_R1,Plate:MR033) was 0.381 µM. It also gave a potency estimated from few doses (MARK3; compound concentrations:100 nM and 1000 nM (sheet 'Lestaurtinib' of Supplementary Table 1),run:Lestaurtinib_03260_R2,Plate:MR033) of 0.379 µM, a potency estimated from few doses (MARK3; compound concentrations:100 nM and 1000 nM (sheet 'Lestaurtinib' of Supplementary Table 1),run:Lestaurtinib_03260_R3,Plate:MR033) of 0.184 µM and a potency estimated from few doses (MARK4; compound concentrations:100 nM and 1000 nM (sheet 'Lestaurtinib' of Supplementary Table 1),run:Lestaurtinib_02339_R2,Plate:MR001) of 0.165 µM. For the same substance, the potency estimated from few doses (MARK4; compound concentrations:100 nM and 1000 nM (sheet 'Lestaurtinib' of Supplementary Table 1),run:Lestaurtinib_02339_R3,Plate:MR001) was 0.385 µM, the potency estimated from few doses (MARK4; compound concentrations:100 nM and 1000 nM (sheet 'Lestaurtinib' of Supplementary Table 1),run:Lestaurtinib_02364_R1,Plate:MR002) was 0.073 µM and the potency estimated from few doses (MARK4; compound concentrations:100 nM and 1000 nM (sheet 'Lestaurtinib' of Supplementary Table 1),run:Lestaurtinib_02367_R2,Plate:MR003) was 0.0797 µM. It also gave a potency estimated from few doses (MARK4; compound concentrations:100 nM and 1000 nM (sheet 'Lestaurtinib' of Supplementary Table 1),run:Lestaurtinib_02367_R3,Plate:MR003) of 0.0851 µM, a potency estimated from few doses (MARK4; compound concentrations:100 nM and 1000 nM (sheet 'Lestaurtinib' of Supplementary Table 1),run:Lestaurtinib_02381_R3,Plate:MR004) of 0.209 µM and a potency estimated from few doses (MARK4; [1]) of 0.0748 µM. It also gave a potency estimated from few doses (MARK4; compound concentrations:100 nM and 1000 nM (sheet 'Lestaurtinib' of Supplementary Table 1),run:Lestaurtinib_02422_R3,Plate:MR006) of 0.0864 µM, a potency estimated from few doses (MARK4; [2]) of 0.974 µM and a potency estimated from few doses (MARK4; compound concentrations:100 nM and 1000 nM (sheet 'Lestaurtinib' of Supplementary Table 1),run:Lestaurtinib_02438_R3,Plate:MR008) of 0.0831 µM. The potency estimated from few doses (MARK4; [3]) was 0.0934 µM, the potency estimated from few doses (MARK4; compound concentrations:100 nM and 1000 nM (sheet 'Lestaurtinib' of Supplementary Table 1),run:Lestaurtinib_02473_R1,Plate:MR010) was 0.0845 µM and the potency estimated from few doses (MARK4; [4]) was 0.0597 µM. For the same substance, the potency estimated from few doses (MARK4; [5]) was 0.0864 µM, the potency estimated from few doses (MARK4; [6]) was 0.0839 µM and the potency estimated from few doses (MARK4; [7]) was 0.703 µM. For the same substance, the potency estimated from few doses (MARK4; [8]) was 0.162 µM, the potency estimated from few doses (MARK4; [9]) was 0.0839 µM and the potency estimated from few doses (MARK4; [10]) was 0.668 µM. The potency estimated from few doses (MARK4; [11]) was 0.708 µM, the potency estimated from few doses (MARK4; compound concentrations:100 nM and 1000 nM (sheet 'Lestaurtinib' of Supplementary Table 1),run:Lestaurtinib_02566_R2,Plate:MR014) was 0.0368 µM and the potency estimated from few doses (MARK4; compound concentrations:100 nM and 1000 nM (sheet 'Lestaurtinib' of Supplementary Table 1),run:Lestaurtinib_02566_R3,Plate:MR014) was 0.497 µM.
